The results in this text go back to PubChem BioAssay.

For assay [1], the system named is Plasmodium falciparum Sir2 (PF13_0152, Sir2A). In words: pfSir2 binders on small-molecule microarrays, primary screen, biochemical, small-molecule microarray, 635 nm fluorescence (AID 1098).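 Note: score merges spot fluorescence intensity with its signal-to-noise ratio.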 The note with it: small-molecule microarray binding, fluorescence 635 nm; higher = more signal.
Assay [2] can be described thus: small-molecule microarray binders of probe aDKK1, primary screen, biochemical, biotinylated probe, 635/667 nm fluorescence (AID 1099).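 Note: score merges 667nm spot fluorescence with signal to noise across triplicate slides; reference of the scale not given here.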 The note with it: higher = more signal.
A short description of assay [3]: small-molecule microarray binders of probe aCHRDL2, primary screen, biochemical, biotinylated probe, 635/667 nm fluorescence (AID 1100). The note with it: higher = more signal.
A short description of assay [4]: splicing luciferase reporter signal modulators, primary screen, spliceosome inhibition project, cell-based, HEK293, splice +/- reporter (AID 1101).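 Note: HEK293 cells carrying a splicing-competent luciferase reporter gene; test concentration not given here.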 The note with it: luminescence, 24 h, higher = more signal, called active from +8 up or from −8 down. Background: In a reporter assay the amount or activity of a reporter protein is the signal.
For assay [5], the target named is Fibroblast growth factor 10 (Homo sapiens) (UniProt O15520). The assay is described as follows: FGF10 binders on small-molecule microarrays, primary screen, biochemical, small-molecule microarray, 635 nm fluorescence (AID 1102). The note with it: FGF10 binding, fluorescence 635 nm, higher = more signal.
Assay [6] has as its system glycogen synthase kinase-3 (GSK3A per assay name; protocol says GSK3B). The assay is described as follows: GSK3 binders on small-molecule microarrays, primary screen, biochemical, small-molecule microarray, 635 nm fluorescence, GSK3A (AID 1103). Note: the record names both GSK3A and GSK3B. To be noted: small-molecule microarray binding, fluorescence 635 nm; higher = more signal.
Assay [7] addresses Epidermal growth factor receptor (Homo sapiens) (UniProt P00533). In words: EGFR binders on small-molecule microarrays, primary screen, biochemical, small-molecule microarray, 635 nm fluorescence (AID 1104).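 Note: score merges 667 nm emission intensity with spot signal to noise over triplicate slides.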 To be noted: EGFR binding, higher = more signal.
Assay [8] concerns the target Follistatin-related protein 3 (Homo sapiens) (UniProt O95633). The assay is described as follows: FSTL3 binders on small-molecule microarrays, primary screen, biochemical, small-molecule microarray, 635 nm fluorescence (AID 1105).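 Note: score merges emission near 667 nm and signal to noise per printed spot across three slides.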 To be noted: FSTL3 binding, higher = more signal.
Assay [9] concerns the target Dickkopf-related protein 1 (Homo sapiens) (UniProt O94907). The assay is described as follows: DKK1 binders on small-molecule microarrays, primary screen, biochemical, small-molecule microarray, 635 nm fluorescence scan (AID 1106).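 Note: score merges emission near 667 nm with signal to noise over three replicate slides.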 The note with it: DKK1 binding, higher = more signal.
For assay [10], the system named is Inhibin beta A chain (activin A). In words: INHBA (activin A) binders on microarrays, primary screen, biochemical, small-molecule microarray, 635 nm fluorescence scan (AID 1107).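 Note: mouse activin A protein probed at 4.33 µg/mL on printed slides; score merges bound-protein fluorescence near 667 nm with spot signal-to-noise.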 The note with it: small-molecule microarray binding, higher = more signal.

The structures appear in SMILES notation. The source made the active and inactive calls.

Dickkopf-related protein 1 (Homo sapiens), sequence (O94907 whole entry, looked up): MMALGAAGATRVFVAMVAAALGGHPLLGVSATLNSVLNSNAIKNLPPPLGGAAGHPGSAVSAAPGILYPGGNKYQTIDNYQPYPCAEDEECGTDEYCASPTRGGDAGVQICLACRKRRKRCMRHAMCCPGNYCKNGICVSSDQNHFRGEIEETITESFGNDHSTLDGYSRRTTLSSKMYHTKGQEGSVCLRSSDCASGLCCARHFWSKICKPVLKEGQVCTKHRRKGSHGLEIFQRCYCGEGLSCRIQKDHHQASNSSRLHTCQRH
Epidermal growth factor receptor (Homo sapiens), sequence (P00533 whole entry, looked up): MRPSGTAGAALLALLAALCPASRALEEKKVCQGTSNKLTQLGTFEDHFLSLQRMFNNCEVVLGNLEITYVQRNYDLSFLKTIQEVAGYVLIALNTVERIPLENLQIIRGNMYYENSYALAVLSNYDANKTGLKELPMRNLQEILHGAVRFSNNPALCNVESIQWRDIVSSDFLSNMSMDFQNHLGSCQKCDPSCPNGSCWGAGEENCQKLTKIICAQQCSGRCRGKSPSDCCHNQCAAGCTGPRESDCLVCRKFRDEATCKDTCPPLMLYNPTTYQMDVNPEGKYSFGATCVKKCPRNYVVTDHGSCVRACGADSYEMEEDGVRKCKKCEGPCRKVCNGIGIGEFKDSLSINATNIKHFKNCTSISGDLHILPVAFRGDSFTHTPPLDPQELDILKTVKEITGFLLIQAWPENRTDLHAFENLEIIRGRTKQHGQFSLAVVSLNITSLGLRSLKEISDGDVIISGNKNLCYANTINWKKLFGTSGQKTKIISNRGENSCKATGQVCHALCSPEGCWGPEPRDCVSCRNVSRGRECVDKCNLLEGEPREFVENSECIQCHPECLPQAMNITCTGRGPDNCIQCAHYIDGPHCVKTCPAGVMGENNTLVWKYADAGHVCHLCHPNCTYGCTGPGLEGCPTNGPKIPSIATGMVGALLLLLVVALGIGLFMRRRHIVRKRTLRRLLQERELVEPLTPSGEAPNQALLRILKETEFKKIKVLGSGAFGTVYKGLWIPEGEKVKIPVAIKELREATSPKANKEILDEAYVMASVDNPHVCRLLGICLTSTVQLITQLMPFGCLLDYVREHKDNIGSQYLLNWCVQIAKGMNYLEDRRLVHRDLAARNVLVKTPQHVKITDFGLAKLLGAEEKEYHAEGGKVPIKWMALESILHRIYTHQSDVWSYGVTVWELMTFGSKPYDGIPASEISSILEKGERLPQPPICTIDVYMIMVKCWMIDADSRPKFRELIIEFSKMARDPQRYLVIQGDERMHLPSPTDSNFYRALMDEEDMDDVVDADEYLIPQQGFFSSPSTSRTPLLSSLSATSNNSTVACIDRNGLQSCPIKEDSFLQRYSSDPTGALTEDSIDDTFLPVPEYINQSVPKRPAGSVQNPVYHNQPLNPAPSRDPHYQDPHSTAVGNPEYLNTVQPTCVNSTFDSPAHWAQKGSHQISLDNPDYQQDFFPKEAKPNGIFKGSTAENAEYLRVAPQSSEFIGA
Fibroblast growth factor 10 (Homo sapiens), sequence (O15520 whole entry, looked up): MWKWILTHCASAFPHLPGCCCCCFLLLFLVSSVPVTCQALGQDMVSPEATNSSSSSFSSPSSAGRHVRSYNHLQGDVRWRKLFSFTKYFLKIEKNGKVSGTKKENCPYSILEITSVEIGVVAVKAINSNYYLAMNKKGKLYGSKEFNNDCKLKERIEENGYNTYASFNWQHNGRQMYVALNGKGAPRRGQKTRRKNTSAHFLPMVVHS
Follistatin-related protein 3 (Homo sapiens), sequence (O95633 whole entry, looked up): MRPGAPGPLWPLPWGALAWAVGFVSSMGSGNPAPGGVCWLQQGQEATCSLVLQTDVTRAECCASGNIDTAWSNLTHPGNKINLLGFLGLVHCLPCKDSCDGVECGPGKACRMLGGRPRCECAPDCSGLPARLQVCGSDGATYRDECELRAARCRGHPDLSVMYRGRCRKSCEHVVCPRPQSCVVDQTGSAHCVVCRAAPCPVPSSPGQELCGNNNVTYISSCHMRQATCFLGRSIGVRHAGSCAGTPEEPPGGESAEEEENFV

Regarding `CN1C(=O)C2C=CC(C(O)c3ccc(F)cc3)N(NC(=O)OC(C)(C)C)C2C1=O` (stereo not given), the composite z-score was 0.578 in [1]; -0.066 in [2]; 0.535 in [3]; 0.45 in assay [5]; 0.336 in assay [6]; -0.196 in [7]. Besides, the figures for the composite z-score in [8], in assay [9] and in [10] were 0.15, -0.767 and 0.471, respectively. Moreover, the z-score in [4] was 1.15 (inactive).
Regarding `O=C1C[C@@](C(=O)NCC(F)(F)F)(c2ccc([N+](=O)[O-])cc2)[C@@H](c2ccc(CO)cc2)N1CC12CC3CC(CC(C3)C1)C2`, the composite z-score was 1.4 in assay [1]; 1.09 in [2]; 0.957 in assay [3]; 1.44 in assay [5]; 1.07 in [6]; 1.13 in [7]. Moreover, the values for the composite z-score in assay [8], in assay [9] and in assay [10] were 1.03, 0.927 and 0.469, respectively. Moreover, the z-score in assay [4] was -2.11 (inactive).
Take `C=C(/C(=C/C[C@@H](OC(C)=O)c1ccc(CO)o1)c1cc(C(=O)OC)ccc1OC)C(C)C`: the composite z-score in assay [1] was 0.12; in assay [2] it was -0.22; in assay [3] it was -0.256; in [5] it was 1.02; in assay [6], 0.469; in assay [7], -0.132. Besides, the figures for the composite z-score in [8], in assay [9] and in assay [10] were 0.347, 0.251 and 0.995, respectively. Besides, in [4], the z-score is 0.227 (inactive).
With `NC(=O)NCC#Cc1ccc2c(c1)[C@]1(C(=O)N2)[C@H](C(=O)N2CCN(c3ncccn3)CC2)[C@H]2C(=O)O[C@H](c3ccccc3)[C@H](c3ccccc3)N2[C@@H]1c1ccc(OCCO)cc1`, the composite z-score was 0.695 in assay [1]; 0.23 in [2]; 0.433 in assay [3]; 0.766 in assay [5]; -0.364 in assay [6]; 0.669 in assay [7]. Moreover, the composite z-score in assay [8] was found to be 1.08; in assay [9], 0.151; in [10], 0.926. The z-score in [4] is -0.245 (inactive).
In the case of `CC(C)c1ccc(NN2C(C(O)Cc3ccccc3)C=CC3C(=O)N(c4ccccc4)C(=O)C32)cc1` (stereo not given), the composite z-score is 0.587 in assay [1]; 0.655 in assay [2]; 0.811 in [3]; 0.932 in [5]; 1.04 in assay [6]; 0.399 in assay [7]. Also, the composite z-score is 1.26 in assay [8], 0.241 in assay [9] and -0.323 in [10]. The z-score in [4] is -0.469 (inactive).
Regarding `CN1C(=O)C2C=CC(C(O)c3ccc(I)cc3)N(Nc3ccccc3)C2C1=O` (stereo not given), the composite z-score was found to be 1.23 in assay [1]; 0.158 in [2]; 0.926 in assay [3]; 1.16 in assay [5]; 0.995 in assay [6]; 0.271 in assay [7]. Besides, the composite z-score in assay [8] was 1.31; in assay [9], -0.158; in assay [10], 0.966. The z-score in assay [4] was 0.623 (inactive).
In the case of `CCCCCCCCCCC(O)C1C=CC2C(=O)N(C)C(=O)C2N1Nc1cc(OC)c(OC)c(OC)c1` (stereo not given), the composite z-score in assay [1] was 1.05; in assay [2] it was 0.571; in [3] it was 0.858; in assay [5], -0.471; in assay [6], -1.29; in assay [7] it was -0.637. In addition, the composite z-score was -1.29 in [8], -0.939 in assay [9] and 1.18 in assay [10]. Moreover, in assay [4], the z-score is 0.271 (inactive).
With `C=C(C)C1CCC(C(O)C2C=CC3C(=O)N(C)C(=O)C3N2Nc2cc(OC)c(OC)c(OC)c2)CC1` (stereo not given), the composite z-score in assay [1] turned out to be 0.506; in assay [2], 0.005; in assay [3], 0.422; in assay [5], 0.755; in assay [6], 1.17; in assay [7], 0.885. Further, the composite z-score turned out to be 1.15 in [8], 0.519 in assay [9] and 1.11 in [10]. Also, the z-score in assay [4] is 0.719 (inactive).
Turning to `C=CCN1C(=O)[C@]2(O[C@H](CCO)[C@@H]([Si](C)(C)c3ccc(OC)cc3)[C@@H]2C)c2cc(NC(=O)c3ccc(OC)cc3)ccc21`, the composite z-score was 0.527 in assay [1]; -0.19 in assay [2]; -0.525 in assay [3]; 0.468 in assay [5]; 0.448 in [6]; 0.484 in assay [7]. Also, the composite z-score in assay [8] was 1.23; in [9], 0.682; in assay [10], 0.982. For the same compound, the z-score in assay [4] is -2.1 (inactive).
Regarding `O=C(CS)NCCCCCCNC(=O)[C@@H]1C[C@@H]2C(=O)NCC(=O)N2[C@@H]1c1ccc(O)cc1`, the composite z-score in [1] is 1.57; in assay [2] it was -0.11; in assay [3], 0.592; in assay [5], -0.297; in assay [6] it was -0.135; in assay [7], -0.395. Also, the results for the composite z-score in assay [8], in assay [9] and in [10] were -0.586, -0.262 and -0.716, respectively. Moreover, the z-score in [4] is -1.65 (inactive).
Consider `COc1ccc(C(=O)Nc2cccc(CN3C(=O)[C@]4(O[C@H](CCn5cc([C@H](O)c6ccccc6)nn5)[C@@H]([Si](C)(C)c5ccc(OC)cc5)[C@@H]4C)c4ccccc43)c2)cc1`, for which the composite z-score in assay [1] is 0.758; in assay [2], 0.224; in assay [3] it was 0.265; in assay [5], 0.26; in assay [6] it was -0.266; in [7] it was -0.339. In addition, the composite z-score in assay [8] was 0.31; in assay [9], -0.132; in assay [10], 1.41. Moreover, the z-score in assay [4] was -2.49 (inactive).
For the compound `COC(=O)[C@@]1(Cc2ccccc2CN=[N+]=[N-])N=C(c2ccc(OCCCO)cc2)O[C@H]1c1ccccc1`, the composite z-score in [1] is 1.13; in assay [2], 0.789; in assay [3] it was 0.966; in [5], -0.438; in [6], -0.0487; in assay [7], -0.0819. The figures for the composite z-score in assay [8], in [9] and in assay [10] were -0.153, -0.459 and 1.13, respectively. Also, the z-score in assay [4] was 0.31 (inactive).
Regarding `COCCOC(=O)N1C(=O)[C@@]2(c3cc(C#CCC(C(=O)OC)C(=O)OC)ccc31)[C@H](c1ccc(O)cc1)N1[C@H](c3ccccc3)[C@H](c3ccccc3)OC(=O)[C@H]1[C@@H]2C(=O)NC[C@H](O)c1ccccc1`, the composite z-score in [1] turned out to be 0.542; in [2], 0.362; in [3] it was 0.181; in assay [5], 0.681; in assay [6] it was 0.882; in assay [7], 0.335. In addition, the results for the composite z-score in assay [8], in [9] and in assay [10] were 0.602, 0.148 and 0.466, respectively. Besides, the z-score in assay [4] is 0.579 (inactive).
For the compound `O=C(O)[C@@H]1C[C@@H]2C(=O)N3CCC[C@H]3C(=O)N2[C@@H]1c1cccc(OCCO)c1`, the composite z-score stood at 2.07 in [1]; 2.67 in assay [2]; 1.72 in assay [3]; 1.36 in assay [5]; 1.44 in [6]; 1.41 in assay [7]. Moreover, the composite z-score was 1.54 in [8], 1.9 in [9] and 1.98 in assay [10]. Also, in assay [4], the z-score is 0.0627 (inactive).
